Source: PubChem BioAssay (NCATS)
Records with an inconclusive call do not appear. Active and inactive are the calls of the source. The call rests on the fitted dose curve; in most records, active means well fitted curve in the direction sought with a large enough effect; inconclusive means small, poorly fitted or top-dose-only effect, or another doubt; inactive means no such curve, though single readings can be large; an effect the other way counts as inactive or inconclusive. Square brackets hold non-standard residues; d marks the D form. Peptide text beside a SMILES is read from it. ξ: configuration not given here. ξPhe(βξ-Me) = CC(c1ccccc1)C(N)C(=O)O; GABA = NCCCC(=O)O

molecular target: Aldehyde dehydrogenase, mitochondrial (Homo sapiens) (UniProt P05091); assay: qHTS for Inhibitors of the Aldehyde Dehydrogenase Family (ALDH2) Primary screen (AID 2061308); conditions: ALDH2 enzyme inhibition qHTS, 1536-well; series mostly up to 56 µM; activity change, negative = inhibition: at the top concentration;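 further: plate controls were vehicle for no effect and reference inhibitor for full effect; nearly all actives have a fitted effect of over 55% in size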

SMILES | activity change, negative = inhibition
COc1ccc(CCO[C@@H]2O[C@H](CO[C@@H]3OC[C@H](O)[C@H](O)[C@H]3O)[C@@H](O)[C@H](O)[C@H]2O)cc1 | 15.7% [at 28 µM] (inactive)
CC(=O)O[C@@H]1[C@@H](CO)O[C@@](CO)(O[C@H]2O[C@H](COC(=O)/C=C/c3ccccc3)[C@@H](O)[C@H](O)[C@H]2O)[C@H]1O | 26.4% [at 28 µM] (inactive)
Cc1cc(N2CCN(C(=O)Oc3ccc(-c4ccccc4)cn3)CC2)c2ccccc2n1 | -2.53% (inactive)
CC1OC(OC2C(OC3C(O[C@H]4CC[C@@]5(C)C(CC[C@]6(C)C5C(=O)C=C5C7CC(C)(C)CC(O)[C@]7(C)CC[C@]56C)C4(C)C)OC(C(=O)O)C(O)C3O)OCC(O)C2O)C(O)C(O)C1O (stereo partly specified) | -0.824% [at 16.9 µM] (inactive)
Cc1cc(C(=O)N2Cc3cnn(C)c3Nc3ccccc32)ccc1CNC(=O)N1CCN(Cc2cc(O)cc(O)c2)CC1 | -4.98% (inactive)
CCOC(=O)N1c2ccc(C(F)(F)F)cc2C(N(Cc2cc(C(F)(F)F)cc(C(F)(F)F)c2)C(=O)OC)CC1CC (stereo unspecified) | 7.8% (inactive)
C=C1CC23CC1CCC2C12OC(=O)C(C)(C(O)CC1O)C2C3C(=O)O (stereo unspecified) | -9.73% (inactive)
C[C@H]1CC[C@@]2(OC1)O[C@H]1CC3C4CC[C@H]5C[C@@H](O[C@@H]6O[C@H](CO)[C@H](O[C@@H]7O[C@H](CO)[C@@H](O)[C@H](O[C@@H]8OC[C@@H](O)[C@H](O)[C@H]8O)[C@H]7O[C@@H]7O[C@H](CO)[C@@H](O)[C@H](O)[C@H]7O)[C@H](O)[C@H]6O)[C@H](O)C[C@]5(C)C4=CC(=O)[C@]3(C)[C@H]1[C@@H]2C (stereo partly specified) | 0.178% [at 16.9 µM] (inactive)
COc1ccc(CN2C(=O)C(=O)c3cc(S(=O)(=O)N4CCC[C@H]4COc4cccnc4)ccc32)cc1 | -17.7% (inactive)
C=C[C@H]1[C@H](O[C@@H]2O[C@H](CO)[C@@H](O)[C@H](O)[C@H]2O)OC=C(C(=O)OC)[C@H]1CC(=O)O | 1.75% (inactive)
C[C@@H]1O[C@@H](O[C@H]2[C@H](OC(=O)[C@]34CCC(C)(C)C[C@H]3C3=CCC5[C@@]6(C)C[C@H](O)[C@H](O[C@@H]7O[C@H](CO)[C@@H](O)[C@H](O)[C@H]7O)[C@@](C)(CO)C6[C@H](O)C[C@@]5(C)[C@]3(C)CC4)OC[C@H](O)[C@@H]2O)[C@H](O)[C@H](O)[C@H]1O[C@@H]1OC[C@@H](O)[C@H](O[C@@H]2OC[C@](O)(CO)[C@H]2O)[C@H]1O (stereo partly specified) | 8.31% [at 11.2 µM] (inactive)
CC1CCC2(OC1)OC1CC3C4CC=C5CC(O)CC(O[C@@H]6OC[C@@H](O)[C@H](O)[C@H]6O)C5(C)C4CCC3(C)C1(O)C2C (stereo partly specified) | 11.1% [at 16.9 µM] (inactive)
C=CC(C)(O)CCC1C(C)(O)CCC2C(C)(C)CCCC21C (stereo unspecified) | 15.2% (inactive)
C=C(C)C1CCC2(C(=O)OC3OC(COC4OC(CO)C(O)C(O)C4O)C(OC4OC(C)C(O)C(O)C4O)C(O)C3O)CCC3(C(=O)O)C(CCC4C5(C)CCC(=O)C(C)(C)C5CCC43C)C12 (stereo unspecified) | 15.5% [at 16.9 µM] (inactive)

molecular target: Retinaldehyde dehydrogenase 3 (Homo sapiens) (UniProt P47895); assay: qHTS for Inhibitors of the Aldehyde Dehydrogenase Family (ALDH1A3) Primary screen (AID 2061315); conditions: ALDH inhibition qHTS; series mostly up to 56 µM; activity change, negative = inhibition: at the top concentration;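 further: plate controls were DMSO vehicle for no effect and reference inhibitor for full effect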

SMILES | activity change, negative = inhibition
CCOc1cc(CNC2CCCC2)cc(Cl)c1OCc1ccc(Cl)cc1 | 7.87% (inactive)
CC1=CC(=O)[C@H]2C(C)(C)CCC[C@]2(C)[C@@]1(O)CO | -11.3% (inactive)
O=C(/C=C/c1ccc(O)cc1)OCC1OC(O)C(OC2OC(CO)C(O)C(O)C2O)C(O)C1O (stereo unspecified) | -17.1% [at 28 µM] (inactive)
C/C(=C\CO)CC/C=C(\C)C(=O)O[C@@H]1O[C@H](CO)[C@@H](O)[C@H](O)[C@H]1O | -4.76% (inactive)
O=C(OCC(O)CO[C@@H]1O[C@H](C(=O)O)[C@@H](O)[C@H](O)[C@H]1O)c1ccccc1 (stereo partly specified) | -14.9% (inactive)
CNC(=O)c1ccccc1Sc1ccc2c(/C=C/c3ccccn3)n[nH]c2c1 | -8.03% (inactive)
CC(C)(O)c1ccc2c(c1)C(=O)C[C@H]1[C@](C)(C(=O)O)CCC[C@]21C | 1.8% (inactive)
CC(C)CC1NC(=O)C(C(C)c2ccccc2)NC(=O)C(C(C)C)NC(=O)C(C)NC(=O)CCCNC(=O)C(Cc2c[nH]c3ccccc23)NC(=O)C(C)NC1=O (stereo not drawn) (cyclo([GABA]AV[ξPhe(βξ-Me)]LAW); configuration not given here) | 14.4% [at 16.9 µM] (inactive)
COc1cc(O[C@@H]2O[C@H](CO)[C@@H](O)[C@H](O)[C@H]2O)c(CCC(=O)OC[C@H]2O[C@@H](Oc3cc(OC)c(C4OC(=O)C(C)(O)C4O)cc3CCC(=O)O)[C@H](O)[C@@H](O)[C@@H]2O)cc1C1OC(=O)C(C)(O)C1O (stereo partly specified) | 15.3% [at 16.9 µM] (inactive)
C[C@@H](Oc1cc(-n2cnc3ccc(OC4CCN(C)CC4)cc32)sc1C(N)=O)c1ccccc1C(F)(F)F | -8.56% (inactive)
CCc1nn(CCO)c(CC)c1Oc1cc(C#N)cc(C#N)c1 | -1.21% (inactive)
C=C[C@@]12COC(=O)C(=C)[C@@H]1[C@@H](O)[C@H](C(=C)C(=O)OC)[C@@H](O)C2 | 7.54% (inactive)
CC(=O)c1cc(C(=O)N[C@@H](C)Cn2ccc(-c3ccc(C#N)c(Cl)c3)n2)[nH]n1 | -3.51% (inactive)
O=C(OC1C=C(CO)C2C(OC3OC(CO)C(O)C(O)C3O)OC=CC12)c1ccc(O)cc1 (stereo unspecified) | -4.14% [at 28 µM] (inactive)
CC(C)C1NC(=O)CNC(=O)C2CCCN2C(=O)C(Cc2c[nH]c3ccccc23)NC(=O)CNC(=O)C(Cc2ccc(O)cc2)NC(=O)CNC1=O (stereo unspecified) (cyclo(GVGYGWP); configuration not given here) | 2.39% [at 16.9 µM] (inactive)
CCOC(=O)CCNc1cc(N2CCc3ccccc3CC2)nc(-c2cccnc2)n1 | -6.4% (inactive)
O=C1c2c(O[C@@H]3O[C@H](CO)[C@@H](O)[C@H](O)[C@H]3O)cc(O)cc2OC1(O)Cc1ccc(O)cc1 (stereo partly specified) | -5.12% [at 28 µM] (inactive)
C/C(=C\C1CCC(C)C2CCC3(C)OC123)C(=O)O (stereo unspecified) | 8.61% (inactive)
CC1(C)[C@@H](O)CC[C@]2(C)[C@H]3CC=C4[C@@H]5C[C@](C)(C(=O)O)CC[C@]5(C)CC[C@@]4(C)[C@]3(C)CC[C@@H]12 | 3.76% (inactive)

SMILES | activity change, negative = inhibition
CC(C)(C)[C@H](NC(=O)c1ccc(N)c(Cl)c1)C(=O)N1CCC[C@H]1C(=O)N[C@H](C#N)CC(=O)O | -0.997% (inactive)
C/C=C(\C)C(=O)O[C@@H]1CC2[C@@H](CC=C3C[C@@H](O[C@H]4C[C@H](OC)[C@H](O[C@H]5C[C@H](OC)[C@H](O[C@H]6C[C@H](OC)[C@H](O[C@H]7C[C@@H](OC)[C@H](O[C@@H]8O[C@H](CO)[C@@H](O)[C@H](O)[C@H]8O)[C@@H](C)O7)[C@@H](C)O6)[C@@H](C)O5)[C@@H](C)O4)CC[C@@]32C)[C@@]2(O)CC[C@H](C(C)=O)[C@@]12C (stereo partly specified) | -14.5% [at 11.2 µM] (inactive)
CC(=O)O[C@H]1[C@H](O[C@H]2CC[C@]34C[C@]35CC[C@]3(C)[C@@H]([C@@]6(C)CC[C@@H](C(C)(C)O)O6)[C@@H](O)C[C@@]3(C)[C@@H]5C[C@H](O[C@@H]3O[C@H](CO)[C@@H](O)[C@H](O)[C@H]3O)[C@H]4C2(C)C)OC[C@@H](OC(C)=O)[C@@H]1O | -12.8% (inactive)
COC(=O)C1=CO[C@@H](O[C@@H]2O[C@H](CO)[C@@H](O)[C@H](O)[C@H]2O)/C(=C\CO)[C@@H]1CC(=O)OCCc1ccc(O)cc1 | -22.5% [at 28 µM] (inactive)
CC(C)Oc1ccc(-c2nc(-c3cccc4c3CCC4NCCC(=O)O)no2)cc1C#N (stereo unspecified) | -5.47% (inactive)
CC[C@H]1OC(=O)[C@H](C)C(=O)[C@H](C)[C@@H](OC2O[C@H](C)C[C@H](N(C)C)[C@H]2O)[C@@H](C)C[C@@H](C)C(=O)/C=C/[C@]1(C)O (stereo partly specified) | 12.7% [at 28 µM] (inactive)
COC(=O)C1=CO[C@@H](O[C@@H]2O[C@H](CO)[C@@H](O)[C@H](O)[C@H]2O)[C@@H]2[C@@](C)(O)[C@@H](O)C[C@]12O | 2.18% [at 28 µM] (inactive)
COc1ccc(CCO[C@@H]2O[C@H](CO[C@@H]3OC[C@H](O)[C@H](O)[C@H]3O)[C@@H](O)[C@H](O)[C@H]2O)cc1 | -10.5% [at 28 µM] (inactive)
CC(=O)O[C@@H]1[C@@H](CO)O[C@@](CO)(O[C@H]2O[C@H](COC(=O)/C=C/c3ccccc3)[C@@H](O)[C@H](O)[C@H]2O)[C@H]1O | -12.9% [at 28 µM] (inactive)
Cc1cc(N2CCN(C(=O)Oc3ccc(-c4ccccc4)cn3)CC2)c2ccccc2n1 | 3.67% (inactive)
CC1OC(OC2C(OC3C(O[C@H]4CC[C@@]5(C)C(CC[C@]6(C)C5C(=O)C=C5C7CC(C)(C)CC(O)[C@]7(C)CC[C@]56C)C4(C)C)OC(C(=O)O)C(O)C3O)OCC(O)C2O)C(O)C(O)C1O (stereo partly specified) | 2.71% [at 16.9 µM] (inactive)
Cc1cc(C(=O)N2Cc3cnn(C)c3Nc3ccccc32)ccc1CNC(=O)N1CCN(Cc2cc(O)cc(O)c2)CC1 | -7.69% (inactive)
CCOC(=O)N1c2ccc(C(F)(F)F)cc2C(N(Cc2cc(C(F)(F)F)cc(C(F)(F)F)c2)C(=O)OC)CC1CC (stereo unspecified) | -11.8% (inactive)
C=C1CC23CC1CCC2C12OC(=O)C(C)(C(O)CC1O)C2C3C(=O)O (stereo unspecified) | -14.9% (inactive)
C[C@H]1CC[C@@]2(OC1)O[C@H]1CC3C4CC[C@H]5C[C@@H](O[C@@H]6O[C@H](CO)[C@H](O[C@@H]7O[C@H](CO)[C@@H](O)[C@H](O[C@@H]8OC[C@@H](O)[C@H](O)[C@H]8O)[C@H]7O[C@@H]7O[C@H](CO)[C@@H](O)[C@H](O)[C@H]7O)[C@H](O)[C@H]6O)[C@H](O)C[C@]5(C)C4=CC(=O)[C@]3(C)[C@H]1[C@@H]2C (stereo partly specified) | 7.94% [at 16.9 µM] (inactive)
COc1ccc(CN2C(=O)C(=O)c3cc(S(=O)(=O)N4CCC[C@H]4COc4cccnc4)ccc32)cc1 | -3.03% (inactive)
C=C[C@H]1[C@H](O[C@@H]2O[C@H](CO)[C@@H](O)[C@H](O)[C@H]2O)OC=C(C(=O)OC)[C@H]1CC(=O)O | -4% (inactive)
C[C@@H]1O[C@@H](O[C@H]2[C@H](OC(=O)[C@]34CCC(C)(C)C[C@H]3C3=CCC5[C@@]6(C)C[C@H](O)[C@H](O[C@@H]7O[C@H](CO)[C@@H](O)[C@H](O)[C@H]7O)[C@@](C)(CO)C6[C@H](O)C[C@@]5(C)[C@]3(C)CC4)OC[C@H](O)[C@@H]2O)[C@H](O)[C@H](O)[C@H]1O[C@@H]1OC[C@@H](O)[C@H](O[C@@H]2OC[C@](O)(CO)[C@H]2O)[C@H]1O (stereo partly specified) | 7.08% [at 11.2 µM] (inactive)
